# In PMC4552634, “A New Set of Chemical Starting Points with Plasmodium falciparum Transmission-Blocking Potential for Antimalarial Drug Discovery” (PLoS ONE, 2015):
# The whole screen tested about 13,000 compounds, of which about 3,200 (25%) showed an effect of 50% or more. The list shows a part of the results.
# Test system: P. falciparum stage V gametocytes
# Set-up: BacTiter-Glo ATP luminescence viability of purified stage V gametocytes in 384-well plates, per cent inhibition versus DMSO
# Details: 48 h, 5 µM; inhibitor
row,Structure (SMILES),% Inhibition [%]
1,CCCc1cc(N2CCC(N3CCCC3)CC2)nc(Nc2ccc(Cl)cc2)n1 [TCMDC-132386],18.02
2,COc1ccc(Nc2ccnc3cc(-c4ccccn4)ccc23)cc1OC [TCMDC-138207],-27.22
3,CS(=O)(=O)Nc1ccc(-c2ccc3ccnc(N)c3c2)cc1 [TCMDC-136788],43.95
4,COc1ccccc1N1CCN(c2cccc(F)c2C#N)CC1 [TCMDC-124862],-55.85
5,COc1ccc(S(=O)(=O)NC2CCN(CCCOc3ccnc4cc(Cl)ccc34)C2)cc1OC (stereo not drawn) [TCMDC-136146],-25.22
6,COC(=O)c1cccc(CNCc2cccc(-c3cccc(-c4nc5cc(C(F)(F)F)ccc5[nH]4)c3)c2)c1.O=C(O)C(F)(F)F [TCMDC-132949],2.495
7,CC(=O)Nc1ccc(C(=O)Nc2ccc(-c3csc(-c4nc5ccccc5[nH]4)c3)cc2)cn1 [TCMDC-132393],4.532
8,Cc1noc(C)c1-c1cccc(CNCc2cccc(-c3cccc(-c4nc5ccccc5[nH]4)c3)c2)c1.O=C(O)C(F)(F)F [TCMDC-133065],2.097
9,c1ccc2ncc(CNCCCCCCCCNCc3cnc4ccccc4c3)cc2c1 [TCMDC-137744],97.27
10,COc1ccc2ncc(F)c(CCN3CC[C@H](NCc4cc(C#N)c5c(c4)OCCO5)[C@H](O)C3)c2c1 [TCMDC-136207],-10.98
11,Clc1cccc(-c2nc(Nc3ccnc(-c4ccc(CN5CCOCC5)cc4)c3)c3ccccc3n2)c1 [TCMDC-138870],-2.785
12,Cc1cc2c(cc1C(F)(F)F)N(C(=O)Nc1cc(C(=O)NCCN(C)C)cc(C(F)(F)F)c1)CC2 [TCMDC-139884],20.84
13,CC(C)(C)c1ccc(-c2cc3c(ccc4nc(N)nc(N)c43)[nH]2)cc1 [TCMDC-137977],117.8
14,CC(C)NCc1ccc(-c2cccc(NC(=O)c3ccc(F)cc3)c2)cc1 [TCMDC-132635],20.54
15,CS(=O)(=O)NCCCNCc1ccc(-c2ccc(-c3nc4ccc(F)cc4[nH]3)s2)cc1 [TCMDC-133084],18.31
16,CC(NCCC1CCC(NC(=O)N[C@H](C)C(O)(c2ccccc2)c2ccccc2)CC1)c1cccc2ccccc12 (stereo partly drawn) [TCMDC-136378],64.1
17,O=c1cc(NCCCCNCc2cccc(Br)c2)[nH]c2ccccc12 [TCMDC-139312],-82.6
18,O=C(Cn1c(CCc2cccc(F)c2F)nc(=O)c2cccnc21)N(Cc1ccc(-c2ccc(C(F)(F)F)cc2)cc1)C1CCN(C2CCOCC2)CC1 [TCMDC-136501],53.37
19,O=C(NC1CCCCC1)N(Cc1cccc(-c2ccc(CNCCc3ccccc3)cc2)c1)C1CCN(Cc2ccccc2)CC1 [TCMDC-140629],110.5
20,CCOC(=O)c1c(CNc2ccncc2)n(C)c2cc(Br)c(OC(C)=O)cc12 [TCMDC-125700],-53.66
21,CCN(CC)CCOc1ccc(C(O)(C#CC(O)(c2ccc(OCCN(CC)CC)cc2)c2ccc([N+](=O)[O-])cc2)c2ccc([N+](=O)[O-])cc2)cc1 (stereo not drawn) [TCMDC-137201],116.9

row,Structure (SMILES),% Inhibition [%]
1,COC(=O)c1cccc(CNCc2ccc(-c3ccc(-c4nc5ccccc5[nH]4)s3)cc2)c1.O=C(O)C(F)(F)F [TCMDC-132945],-1.704
2,Nc1ncc(-c2cc3ccccc3o2)c(N)n1 [TCMDC-137177],18.48
3,c1ccc(-c2nnc(-c3ccccn3)nc2NC2CCCCC2)cc1 [TCMDC-123764],29.34
4,O=C(c1cc(-c2ccccc2)n[nH]1)N1CCN(S(=O)(=O)c2ccc(Cl)s2)CC1 [TCMDC-124697],44.38
5,Cc1cc(OCCCN2CCC(NS(=O)(=O)c3cccc(Br)c3)C2)c2ccccc2n1 (stereo not drawn) [TCMDC-136283],-24.53
6,CN1CCN(c2ccnc3ccc(NC(=O)Nc4ccc5ccccc5c4)cc23)CC1 [TCMDC-139343],-1.403
7,O=C(C=Cc1ccc(Cl)c(Cl)c1)NCCCCCN1CCC(CCNC(=O)c2sc3ccccc3c2Cl)CC1 [TCMDC-139567],38.26
8,CCN(CC)S(=O)(=O)c1cc(-c2ccc(=O)n(CC(=O)c3ccc(C)cc3)n2)ccc1C [TCMDC-124707],-20.12
9,COc1cc(NC(=O)c2c(-c3c(Cl)cccc3Cl)noc2C)c(OC)cc1Cl [TCMDC-125477],-41.77
10,Cc1ccoc1C(=O)Nc1cccc(-c2cccc(-c3nc4c(C)cccc4[nH]3)c2)c1 [TCMDC-136836],81.69
11,O=C(C1CCN(c2nnnn2-c2ccccc2)CC1)N1CCc2ccccc2C1 [TCMDC-123642],26.99
12,O=C(Nc1cc(F)cc(-c2cccnc2)c1)c1ccc2c(=O)n(Cc3ccccc3)cnc2c1 [TCMDC-132372],12.04
13,Cc1cccc(Oc2cccc3[nH]nc(N)c23)c1 [TCMDC-131935],-73.01
14,O=C(Nc1cc(C(F)(F)F)ccc1Cl)c1ccc(Cn2cc(Br)cn2)cc1 [TCMDC-124912],-0.3608
15,COc1cccc(NC(=O)c2cc([N+](=O)[O-])ccc2NC(=O)CN2CCc3ccccc3C2)c1 [TCMDC-123678],69.57
16,O=C(/C=C/c1ccc(Cl)c(Cl)c1)NCCCCCN1CCC(c2[nH]nc(-c3ccccc3)c2Br)CC1 [TCMDC-139448],-19.71
17,COc1ccccc1NC(=O)CSc1nc2cccnc2n1-c1ccccc1OC [TCMDC-123645],66.58
18,COc1cc(C(F)(F)F)cc2[nH]c(CNCCCNc3nc4ccccc4[nH]3)cc12 [TCMDC-140013],19.83
19,O=C(Cc1c[nH]cn1)Nc1cccc(-c2ccc(-c3nc4cc(F)ccc4[nH]3)s2)c1 [TCMDC-136953],5.637
20,FC(F)(F)c1ccc2nc(-c3cccc(-c4ccc(CNCCc5ccncc5)cc4)c3)[nH]c2c1 [TCMDC-132845],-28.78
21,CC(=O)Nc1ccc(C(=O)Nc2ccc(-c3cccc(-c4nc5ccc(C(F)(F)F)cc5[nH]4)c3)cc2)cn1 [TCMDC-136829],5.637

row,Structure (SMILES),% Inhibition [%]
1,COc1cc(NC2=NS(=O)(=O)c3cc(Cl)ccc3N2C)cc(OC)c1OC [TCMDC-134208],87.41
2,COc1ccc2nccc(NC(=O)C3CCC(NCc4ccc5c(c4)NC(=O)CS5)CC3)c2c1 (stereo not drawn) [TCMDC-141228],28.37
3,COc1cc(C(=O)N2COCC(CCCN3CCC(N4CCCC4)CC3)(c3ccc(Cl)c(Cl)c3)C2)cc(OC)c1OC (stereo not drawn) [TCMDC-141758],14.16
4,CC(=O)N(Cc1cccc(-c2cccc(CNCc3ccc4c(c3)OCO4)c2)c1)C1CCN(Cc2ccccc2)CC1 [TCMDC-140529],-13.98
5,COc1ccc(Nc2ncc3c(-c4cccc(NC(=O)Cc5cccc(O)c5)c4)c[nH]c3n2)cc1OC [TCMDC-135247],-20.67
6,CCOc1ccc(NC(=O)c2cn3nc(-c4ccc(OCC)cc4)cc3nc2C2CCNCC2)cc1 [TCMDC-125277],105.9
7,S=C(NCC1CCCCC1)NC1CCC(CN2CCC(c3c[nH]c4ccccc34)CC2)CC1 (stereo not drawn) [TCMDC-140181],104.2
8,O=C(NCCCCCN1CCC(c2ccc(O)cc2)CC1)c1ccc(-c2ccccc2)cc1 [TCMDC-139196],-56.25
9,O=C(NCCc1ccccc1)N(Cc1ccccc1-c1cccc(CNCCc2ccccc2)c1)C1CCN(Cc2ccccc2)CC1 [TCMDC-140610],46.01
10,Cc1cccc2[nH]c(-c3cccc(-c4ccc(NC(=O)C5CCCO5)cc4)c3)nc12 (stereo not drawn) [TCMDC-136969],-0.7596
11,O=C(Nc1ccccc1Oc1ccccc1)NC1CCN(c2ccnc3cc(Cl)ccc23)C1 (stereo not drawn) [TCMDC-133401],-4.379
12,CCN(CCNc1nc(NCCc2cnc[nH]2)nc(N(CCC#N)Cc2ccccc2)n1)c1cccc(C)c1 [TCMDC-139258],-10.46
13,CO/C(=C\C=C\c1cc2cc(Cl)c(Cl)cc2[nH]1)C(=O)NCCCN1CCN(c2cccc(Cl)c2)CC1 [TCMDC-139141],15.28
14,CS(=O)(=O)NCCCNCc1ccc(-c2cccc(-c3nc4ccc(C(F)(F)F)cc4[nH]3)c2)cc1 [TCMDC-133087],6.297
15,c1ccc(-c2nc3ccccc3[nH]2)c(Nc2ccnc3cc(-c4nccs4)ccc23)c1 [TCMDC-138346],44.29
16,O=C(Nc1cccc(Cl)c1Cl)N1CCc2cc3nccc(N4CCN5CCC[C@H]5C4)c3cc21 [TCMDC-140054],-5.668
17,COc1ccc(CCN(C)CCCCNC(=O)c2ccc(NC(=O)c3ccc(Cl)cc3)cc2)c(OC)c1 [TCMDC-138506],49.32
18,Cc1cc(NN=Cc2ccccn2)c2cc(C(F)(F)F)ccc2n1 [TCMDC-142022],35.2
19,O=c1cc(NCCCNCc2cccc(Oc3ccccc3)c2)[nH]c2ccccc12 [TCMDC-139309],31.54
20,CCc1ccc(OCCCON2C(N)=NC(N)=NC2(C)C)cc1 [TCMDC-131321],2.956
21,O=C(Nc1cc(C(F)(F)F)cc(C(F)(F)F)c1)c1cc(Cl)ccc1O [TCMDC-125465],22.2
